According to the supplement of paper PMC11732987, “Enantioselective OTUD7B fragment discovery through chemoproteomics screening and high-throughput optimisation” (Communications Chemistry, 2025):

Columns and labels:
Assay in all cases: log2 ratio of Biotin-Ahx-Ub-VS probe labelling (fragment/DMSO); higher = less target engagement (more negative = stronger competition), active = hit call of the paper (q ≤ 0.05, log2 ratio ≤ -1)
Details in all cases: compound concentration: 200 uM; treatment time: 3 h
[1] = target: T1, USP19 (UniProt O94966)
T1 sequence (whole entry): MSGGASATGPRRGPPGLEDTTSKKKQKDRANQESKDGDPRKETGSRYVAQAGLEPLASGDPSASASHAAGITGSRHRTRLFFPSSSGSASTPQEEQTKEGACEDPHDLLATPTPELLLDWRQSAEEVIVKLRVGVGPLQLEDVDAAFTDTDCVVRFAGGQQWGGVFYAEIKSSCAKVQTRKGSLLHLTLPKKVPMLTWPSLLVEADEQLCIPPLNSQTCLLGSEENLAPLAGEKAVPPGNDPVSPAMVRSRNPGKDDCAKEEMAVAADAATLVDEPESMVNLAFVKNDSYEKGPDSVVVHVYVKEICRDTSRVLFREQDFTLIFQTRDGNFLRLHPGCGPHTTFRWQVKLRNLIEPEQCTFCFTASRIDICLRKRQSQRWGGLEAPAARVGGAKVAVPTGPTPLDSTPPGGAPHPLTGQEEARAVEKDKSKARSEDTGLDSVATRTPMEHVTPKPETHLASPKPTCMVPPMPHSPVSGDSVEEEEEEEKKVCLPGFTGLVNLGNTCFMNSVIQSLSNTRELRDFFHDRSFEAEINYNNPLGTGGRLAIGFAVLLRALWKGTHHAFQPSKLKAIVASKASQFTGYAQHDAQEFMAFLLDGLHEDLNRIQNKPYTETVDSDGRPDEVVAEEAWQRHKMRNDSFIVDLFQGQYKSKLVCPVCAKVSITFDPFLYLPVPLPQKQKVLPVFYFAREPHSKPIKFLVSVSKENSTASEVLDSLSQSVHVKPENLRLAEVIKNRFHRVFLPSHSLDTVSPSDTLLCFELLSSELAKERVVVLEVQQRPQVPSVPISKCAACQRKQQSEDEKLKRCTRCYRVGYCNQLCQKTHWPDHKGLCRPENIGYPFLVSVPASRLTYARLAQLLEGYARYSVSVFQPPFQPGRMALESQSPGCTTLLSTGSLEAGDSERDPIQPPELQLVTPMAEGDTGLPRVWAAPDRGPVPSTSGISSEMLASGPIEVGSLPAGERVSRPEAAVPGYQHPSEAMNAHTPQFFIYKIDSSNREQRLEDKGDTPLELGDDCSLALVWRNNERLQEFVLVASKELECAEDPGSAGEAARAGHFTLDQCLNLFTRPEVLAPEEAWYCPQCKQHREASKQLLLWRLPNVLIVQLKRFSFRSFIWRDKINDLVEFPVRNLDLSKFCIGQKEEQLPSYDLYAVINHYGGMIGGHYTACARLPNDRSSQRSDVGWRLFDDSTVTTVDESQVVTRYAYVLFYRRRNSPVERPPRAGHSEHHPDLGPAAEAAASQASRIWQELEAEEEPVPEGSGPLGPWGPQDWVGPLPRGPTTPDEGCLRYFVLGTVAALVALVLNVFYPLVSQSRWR
Summary of the method: (§1)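 Each value is an average log2 ratio of fragment to vehicle, tested by unpaired t-test. The underlying Spectronaut label-free quantities were global-median-normalised, and only proteins with ≥2 unique peptides were included. Triplicate HEK293T lysate samples (495 µg) were exposed to fragment at 200 µM or vehicle for 3 h, then to Biotin-Ahx-Ub-VS at 0.5 µM final for 1 h, before NeutrAvidin enrichment of labelled DUBs, LysC and trypsin digestion, and diaPASEF LC-MS/MS.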

[2] = target: USP24 (UniProt Q9UPU5)
Summary of the method: as §1

[3] = target: T2, USP25 (UniProt Q9UHP3)
T2 sequence (whole entry): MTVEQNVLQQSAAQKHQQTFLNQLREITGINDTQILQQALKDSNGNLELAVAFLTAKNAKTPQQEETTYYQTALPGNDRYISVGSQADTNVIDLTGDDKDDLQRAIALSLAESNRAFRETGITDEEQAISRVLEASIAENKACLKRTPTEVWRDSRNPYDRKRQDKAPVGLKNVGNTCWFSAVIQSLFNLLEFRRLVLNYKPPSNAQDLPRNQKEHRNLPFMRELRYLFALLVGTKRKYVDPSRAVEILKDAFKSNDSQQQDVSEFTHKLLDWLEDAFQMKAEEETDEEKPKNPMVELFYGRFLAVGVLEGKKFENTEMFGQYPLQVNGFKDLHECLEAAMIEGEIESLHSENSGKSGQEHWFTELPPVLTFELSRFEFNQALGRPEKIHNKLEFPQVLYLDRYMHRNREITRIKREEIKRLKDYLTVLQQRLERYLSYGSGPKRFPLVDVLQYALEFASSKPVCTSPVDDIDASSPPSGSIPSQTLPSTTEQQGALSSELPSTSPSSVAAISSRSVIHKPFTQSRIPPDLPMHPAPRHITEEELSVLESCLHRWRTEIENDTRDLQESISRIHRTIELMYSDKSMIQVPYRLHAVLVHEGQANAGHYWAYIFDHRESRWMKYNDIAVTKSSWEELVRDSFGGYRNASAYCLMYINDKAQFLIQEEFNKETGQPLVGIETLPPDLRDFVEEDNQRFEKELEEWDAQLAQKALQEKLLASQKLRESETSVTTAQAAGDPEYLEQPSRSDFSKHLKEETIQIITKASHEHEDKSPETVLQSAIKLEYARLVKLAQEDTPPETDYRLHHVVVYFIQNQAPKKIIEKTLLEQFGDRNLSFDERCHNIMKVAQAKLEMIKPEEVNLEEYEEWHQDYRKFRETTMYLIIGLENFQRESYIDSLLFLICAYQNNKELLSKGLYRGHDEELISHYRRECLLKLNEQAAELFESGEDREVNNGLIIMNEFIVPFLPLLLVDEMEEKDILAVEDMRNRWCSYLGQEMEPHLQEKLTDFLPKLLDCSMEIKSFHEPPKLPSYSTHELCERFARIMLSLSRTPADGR
Summary of the method: as §1

[4] = target: T3, USP28 (UniProt Q96RU2)
T3 sequence (whole entry): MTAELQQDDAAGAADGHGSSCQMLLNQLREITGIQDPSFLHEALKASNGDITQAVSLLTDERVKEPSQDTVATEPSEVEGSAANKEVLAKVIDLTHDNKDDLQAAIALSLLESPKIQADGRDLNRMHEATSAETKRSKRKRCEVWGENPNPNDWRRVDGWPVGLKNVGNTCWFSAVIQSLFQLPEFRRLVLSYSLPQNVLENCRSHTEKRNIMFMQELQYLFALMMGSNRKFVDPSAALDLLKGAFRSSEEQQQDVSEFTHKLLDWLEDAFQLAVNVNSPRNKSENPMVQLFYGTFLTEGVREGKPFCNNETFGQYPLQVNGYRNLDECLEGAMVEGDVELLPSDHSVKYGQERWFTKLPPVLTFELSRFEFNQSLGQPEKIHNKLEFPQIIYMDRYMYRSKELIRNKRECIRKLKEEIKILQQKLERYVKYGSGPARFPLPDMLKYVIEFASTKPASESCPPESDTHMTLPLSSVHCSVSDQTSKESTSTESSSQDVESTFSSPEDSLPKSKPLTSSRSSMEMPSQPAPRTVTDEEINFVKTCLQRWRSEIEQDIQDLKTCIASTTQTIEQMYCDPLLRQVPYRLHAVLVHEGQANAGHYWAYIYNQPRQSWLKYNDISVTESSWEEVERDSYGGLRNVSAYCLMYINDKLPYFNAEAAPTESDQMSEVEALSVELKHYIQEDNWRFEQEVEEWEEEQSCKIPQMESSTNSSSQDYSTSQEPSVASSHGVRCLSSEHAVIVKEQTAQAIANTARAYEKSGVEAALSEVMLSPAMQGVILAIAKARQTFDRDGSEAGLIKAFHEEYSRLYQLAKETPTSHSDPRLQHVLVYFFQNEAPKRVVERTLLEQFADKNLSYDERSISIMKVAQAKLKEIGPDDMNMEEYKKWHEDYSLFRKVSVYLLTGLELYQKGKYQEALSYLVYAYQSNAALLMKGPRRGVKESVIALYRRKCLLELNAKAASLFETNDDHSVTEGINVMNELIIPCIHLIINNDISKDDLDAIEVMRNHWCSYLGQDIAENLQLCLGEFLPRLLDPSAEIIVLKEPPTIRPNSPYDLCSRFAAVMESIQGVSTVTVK
Summary of the method: as §1

Measured: log2 ratio of Biotin-Ahx-Ub-VS probe labelling

Sequence of USP24 (Q9UPU5 whole entry): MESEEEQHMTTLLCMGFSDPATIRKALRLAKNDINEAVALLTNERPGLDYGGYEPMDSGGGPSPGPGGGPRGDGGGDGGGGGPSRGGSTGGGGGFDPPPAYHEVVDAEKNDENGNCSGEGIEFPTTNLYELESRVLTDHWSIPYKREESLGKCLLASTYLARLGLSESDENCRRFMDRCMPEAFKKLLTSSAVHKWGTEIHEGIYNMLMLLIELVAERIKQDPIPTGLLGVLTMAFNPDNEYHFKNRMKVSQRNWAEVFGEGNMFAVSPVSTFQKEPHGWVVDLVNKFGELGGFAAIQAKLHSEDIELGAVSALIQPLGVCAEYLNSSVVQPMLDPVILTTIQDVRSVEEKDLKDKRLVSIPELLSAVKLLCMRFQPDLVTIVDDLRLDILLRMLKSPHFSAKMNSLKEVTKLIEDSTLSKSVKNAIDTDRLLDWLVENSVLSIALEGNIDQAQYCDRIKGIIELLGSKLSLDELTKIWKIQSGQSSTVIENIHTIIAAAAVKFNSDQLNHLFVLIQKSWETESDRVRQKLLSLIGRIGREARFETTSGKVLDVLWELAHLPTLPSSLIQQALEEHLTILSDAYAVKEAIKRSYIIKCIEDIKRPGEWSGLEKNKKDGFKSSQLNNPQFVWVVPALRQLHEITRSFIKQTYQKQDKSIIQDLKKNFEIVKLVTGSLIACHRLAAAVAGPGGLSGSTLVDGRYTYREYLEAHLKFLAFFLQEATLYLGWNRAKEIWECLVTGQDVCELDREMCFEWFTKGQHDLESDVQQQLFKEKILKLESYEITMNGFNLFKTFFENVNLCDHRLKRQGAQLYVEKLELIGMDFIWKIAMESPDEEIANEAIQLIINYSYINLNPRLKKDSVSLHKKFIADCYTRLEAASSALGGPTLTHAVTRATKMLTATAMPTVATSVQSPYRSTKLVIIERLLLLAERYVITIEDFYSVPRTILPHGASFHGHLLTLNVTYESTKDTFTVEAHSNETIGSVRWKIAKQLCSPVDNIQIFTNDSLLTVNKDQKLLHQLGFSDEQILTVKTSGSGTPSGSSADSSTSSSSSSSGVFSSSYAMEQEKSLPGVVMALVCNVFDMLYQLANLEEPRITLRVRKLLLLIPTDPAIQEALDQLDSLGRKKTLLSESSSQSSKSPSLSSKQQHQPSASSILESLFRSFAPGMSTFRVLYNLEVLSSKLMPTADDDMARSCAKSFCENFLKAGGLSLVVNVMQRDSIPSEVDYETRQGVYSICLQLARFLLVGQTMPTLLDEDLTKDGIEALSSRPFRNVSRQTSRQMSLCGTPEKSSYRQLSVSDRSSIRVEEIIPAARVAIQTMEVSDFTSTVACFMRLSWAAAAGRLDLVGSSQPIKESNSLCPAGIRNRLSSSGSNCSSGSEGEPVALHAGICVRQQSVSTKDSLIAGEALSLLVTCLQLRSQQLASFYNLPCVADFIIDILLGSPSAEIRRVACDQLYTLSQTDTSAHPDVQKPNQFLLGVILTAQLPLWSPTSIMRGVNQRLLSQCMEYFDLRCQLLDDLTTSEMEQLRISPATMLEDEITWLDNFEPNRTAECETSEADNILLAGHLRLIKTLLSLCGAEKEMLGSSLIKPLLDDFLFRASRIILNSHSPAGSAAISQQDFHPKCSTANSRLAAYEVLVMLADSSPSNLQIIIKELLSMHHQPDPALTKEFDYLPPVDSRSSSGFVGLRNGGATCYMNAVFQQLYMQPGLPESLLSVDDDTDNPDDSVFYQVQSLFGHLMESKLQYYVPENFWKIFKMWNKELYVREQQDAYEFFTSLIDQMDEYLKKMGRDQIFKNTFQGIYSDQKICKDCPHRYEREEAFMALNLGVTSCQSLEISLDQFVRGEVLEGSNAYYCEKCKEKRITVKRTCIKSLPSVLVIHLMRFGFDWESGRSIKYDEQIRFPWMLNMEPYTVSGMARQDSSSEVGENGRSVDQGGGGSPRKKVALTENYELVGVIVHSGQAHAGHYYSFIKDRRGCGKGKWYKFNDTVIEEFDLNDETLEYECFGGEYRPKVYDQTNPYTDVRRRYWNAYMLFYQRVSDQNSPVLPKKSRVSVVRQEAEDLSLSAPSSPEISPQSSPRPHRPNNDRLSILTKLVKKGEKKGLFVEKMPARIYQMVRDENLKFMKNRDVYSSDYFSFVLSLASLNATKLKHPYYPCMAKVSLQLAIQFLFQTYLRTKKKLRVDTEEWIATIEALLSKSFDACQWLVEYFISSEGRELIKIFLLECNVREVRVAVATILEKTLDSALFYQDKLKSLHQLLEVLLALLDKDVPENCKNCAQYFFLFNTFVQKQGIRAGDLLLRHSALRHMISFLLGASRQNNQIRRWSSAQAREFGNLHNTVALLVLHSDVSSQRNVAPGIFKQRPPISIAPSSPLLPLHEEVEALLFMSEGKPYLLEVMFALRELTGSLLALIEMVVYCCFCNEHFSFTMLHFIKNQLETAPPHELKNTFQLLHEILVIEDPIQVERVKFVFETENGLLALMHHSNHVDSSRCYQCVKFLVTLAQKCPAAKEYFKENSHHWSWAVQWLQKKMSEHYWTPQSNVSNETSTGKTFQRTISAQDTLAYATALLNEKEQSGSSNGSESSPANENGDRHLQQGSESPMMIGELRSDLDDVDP

Cc1ccc(CC(NC(=O)CCl)c2ccccn2)cc1.Cl (centres undefined)
inactive: [1] 0.168 | [2] -0.13 | [3] -0.098 | [4] -0.126
